# Where “and” joins values, the source holds several entries; their conditions need not be identical. Equal values may be shown once. In all, about 5,500 compounds went through this assay and about 2,000 (36%) were called active. Not shown: some 18% with an inconclusive outcome. This is one part of the list. A number with no mark means an inactive call. Rule as the data show it: active = normalized growth mostly below about 0.91 (no sharp cut-off); inconclusive = no clear call, values can overlap the other calls; inactive = mostly above about 0.92.
# Experiment: chemical genetic growth profiling, strain panel (AID 1159580);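 also: tested at 20 µM; growth read once vehicle control cultures reached saturation at 30 °C; 1 = growth at the plate median or of vehicle wells; lower values mean less growth of the strain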
# Conditions: S. cerevisiae deletion strains, growth OD
smiles,measurement,setting,value
COC(=O)c1c(C)c2c(c(C)c1O)OC(=O)c1c(C)c(Cl)c(O)c(Cl)c1O2,normalized growth,"locus YAL021C, strain ccr4, active compounds read low",0.943
same,normalized growth,"locus YAL026C, strain drs2, active compounds read low",0.951
same,normalized growth,"locus YAL030W, strain snc1, active compounds read low",0.969
same,normalized growth,"locus YBL061C, strain skt5, active compounds read low",0.968
same,normalized growth,"locus YBR009C, strain hhf1, active compounds read low",0.935
same,normalized growth,"locus YBR021W, strain FUR4, active compounds read low",0.962
same,normalized growth,"locus YBR023C, strain chs3, active compounds read low",0.959
same,normalized growth,"locus YBR171W, strain sec66, active compounds read low",0.975
same,normalized growth,"locus YBR229C, strain ROT2, active compounds read low",0.985
same,normalized growth,"locus YBR231C, strain swc5, active compounds read low",0.976
same,normalized growth,"locus YBR279W, strain paf1, active compounds read low",0.944
same,normalized growth,"locus YCL011C, strain gbp2, active compounds read low",0.96
same,normalized growth,"locus YCL016C, strain dcc1, active compounds read low",0.967
same,normalized growth,"locus YCL029C, strain bik1, active compounds read low",1.03
same,normalized growth,"locus YCL069W, strain vba3, active compounds read low",0.944
same,normalized growth,"locus YCR088W, strain abp1, active compounds read low",0.96
same,normalized growth,"locus YDL005C, strain med2, active compounds read low",0.947
same,normalized growth,"locus YDL035C, strain GPR1, active compounds read low",0.894
same,normalized growth,"locus YDL040C, strain nat1, active compounds read low",0.943
same,normalized growth,"locus YDL074C, strain BRE1, active compounds read low",0.926
same,normalized growth,"locus YDL101C, strain DUN1, active compounds read low",0.98
same,normalized growth,"locus YDL134C, strain PPH21, active compounds read low",0.941
same,normalized growth,"locus YDL185W, strain tfp1, active compounds read low",0.995
same,normalized growth,"locus YDL192W, strain arf1, active compounds read low",0.922
same,normalized growth,"locus YDR001C, strain nth1, active compounds read low",0.969
same,normalized growth,"locus YDR069C, strain doa4, active compounds read low",0.967
same,normalized growth,"locus YDR101C, strain arx1, active compounds read low",1
same,normalized growth,"locus YDR137W, strain rgp1, active compounds read low",0.87
same,normalized growth,"locus YDR159W, strain sac3, active compounds read low",0.902
same,normalized growth,"locus YDR162C, strain NBP2, active compounds read low",0.734 (active)
same,normalized growth,"locus YDR195W, strain ref2",1.03
same,normalized growth,"locus YDR297W, strain sur2, active compounds read low",0.944
same,normalized growth,"locus YDR318W, strain mcm21, active compounds read low",0.975
same,normalized growth,"locus YDR334W, strain swr1, active compounds read low",0.939
same,normalized growth,"locus YDR335W, strain msn5, active compounds read low",0.939
same,normalized growth,"locus YDR388W, active compounds read low",0.984
same,normalized growth,"locus YDR392W, strain spt3, active compounds read low",0.617 (active)
same,normalized growth,"locus YDR502C, strain sam2, active compounds read low",0.96
same,normalized growth,"locus YEL003W, strain gim4, active compounds read low",0.969
same,normalized growth,"locus YEL037C, strain rad23, active compounds read low",0.957
same,normalized growth,"locus YEL061C, strain CIN8 (second series), active compounds read low",0.961
same,normalized growth,"locus YEL061C, strain CIN8, active compounds read low",0.986
same,normalized growth,"locus YER015W, strain faa2, active compounds read low",0.977
same,normalized growth,"locus YER016W, strain bim1, active compounds read low",0.96
same,normalized growth,"locus YER110C, active compounds read low",1.03
same,normalized growth,"locus YER111C, strain swi4, active compounds read low",0.979
same,normalized growth,"locus YER155C, strain BEM2 (second series), active compounds read low",0.97
same,normalized growth,"locus YER155C, strain BEM2, active compounds read low",1.01
same,normalized growth,"locus YER167W, strain BCK2, active compounds read low",0.937
same,normalized growth,"locus YFR010W, strain ubp6, active compounds read low",0.952
same,normalized growth,"locus YGL078C, strain dbp3, active compounds read low",0.991
same,normalized growth,"locus YGL086W, strain mad1, active compounds read low",0.962
same,normalized growth,"locus YGL167C, strain pmr1, active compounds read low",0.95
same,normalized growth,"locus YGL173C, strain kem1, active compounds read low",0.966
same,normalized growth,"locus YGL227W, strain vid30, active compounds read low",0.969
same,normalized growth,"locus YGL240W, strain doc1, active compounds read low",0.93
same,normalized growth,"locus YGL248W, strain PDE1, active compounds read low",0.983
same,normalized growth,"locus YGL253W, strain hxk2, active compounds read low",0.952
same,normalized growth,"locus YGR135W, strain pre9, active compounds read low",0.964
same,normalized growth,"locus YGR229C, strain SMI1, active compounds read low",0.462 (active)
same,normalized growth,"locus YGR252W, strain gcn5, active compounds read low",0.927
same,normalized growth,"locus YHR013C, strain ard1, active compounds read low",0.946
same,normalized growth,"locus YHR027C, strain rpn1, active compounds read low",0.957
same,normalized growth,"locus YHR030C, strain SLT2, active compounds read low",0.992 and 0.949
same,normalized growth,"locus YHR079C, strain IRE1 (second series), active compounds read low",1.03
same,normalized growth,"locus YHR079C, strain IRE1, active compounds read low",0.94
same,normalized growth,"locus YHR094C, strain hxt1, active compounds read low",1.03
same,normalized growth,"locus YHR129C, strain ARP1, active compounds read low",0.973
same,normalized growth,"locus YHR142W, strain chs7, active compounds read low",0.849 (active)
same,normalized growth,"locus YHR200W, strain rpn10, active compounds read low",0.993
same,normalized growth,"locus YIL066C, strain RNR3, active compounds read low",0.892
same,normalized growth,"locus YIL073C, strain SPO22, active compounds read low",0.976
same,normalized growth,"locus YIL125W, strain kgd1, active compounds read low",1.01
same,normalized growth,"locus YIR030C, strain dcg1, active compounds read low",1.02
same,normalized growth,"locus YJL092W, strain hpr5, active compounds read low",0.979
same,normalized growth,"locus YJL095W, strain BCK1 (second series), active compounds read low",0.955
same,normalized growth,"locus YJL095W, strain BCK1, active compounds read low",0.84 and 0.969
same,normalized growth,"locus YJL115W, strain asf1, active compounds read low",0.956
same,normalized growth,"locus YJL129C, strain trk1, active compounds read low",0.9
same,normalized growth,"locus YJL134W, strain LCB3, active compounds read low",1
same,normalized growth,"locus YJL154C, strain vps35, active compounds read low",0.967
same,normalized growth,"locus YJL164C, strain tpk1, active compounds read low",0.926
same,normalized growth,"locus YJL166W, strain qcr8, active compounds read low",0.94
same,normalized growth,"locus YJL168C, strain set2, active compounds read low",0.997
same,normalized growth,"locus YJL187C, strain SWE1 (second series), active compounds read low",0.966
same,normalized growth,"locus YJR043C, strain POL32, active compounds read low",0.853 (active)
same,normalized growth,"locus YJR066W, strain TOR1, active compounds read low",0.878
same,normalized growth,"locus YKL009W, strain mrt4, active compounds read low",1.01
same,normalized growth,"locus YKL068W, active compounds read low",1
same,normalized growth,"locus YKL085W, strain MDH1 (second series), active compounds read low",1.01
same,normalized growth,"locus YKL085W, strain MDH1, active compounds read low",1.01
same,normalized growth,"locus YKL160W, strain elf1, active compounds read low",0.956
same,normalized growth,"locus YKL190W, strain CNB1, active compounds read low",0.957
same,normalized growth,"locus YKR001C, strain vps1, active compounds read low",0.937
same,normalized growth,"locus YKR026C, strain gcn3, active compounds read low",0.97
same,normalized growth,"locus YKR091W, strain srl3, active compounds read low",0.967
same,normalized growth,"locus YLL001W, strain dnm1, active compounds read low",0.959
same,normalized growth,"locus YLL026W, active compounds read low",0.975
same,normalized growth,"locus YLL041C, strain sdh2, active compounds read low",0.964
same,normalized growth,"locus YLR027C, strain aat2, active compounds read low",0.984
same,normalized growth,"locus YLR039C, strain RIC1, active compounds read low",0.928
same,normalized growth,"locus YLR058C, strain SHM2, active compounds read low",0.985
same,normalized growth,"locus YLR102C, strain apc9, active compounds read low",1.01
same,normalized growth,"locus YLR113W, strain HOG1, active compounds read low",1.04
same,normalized growth,"locus YLR221C, strain rsa3, active compounds read low",0.958
same,normalized growth,"locus YLR258W, strain gsy2, active compounds read low",0.937
same,normalized growth,"locus YLR262C, strain YPT6 (second series), active compounds read low",0.855 (active)
same,normalized growth,"locus YLR262C, strain YPT6, active compounds read low",0.865
same,normalized growth,"locus YLR268W, strain sec22, active compounds read low",1
same,normalized growth,"locus YLR320W, strain mms22, active compounds read low",0.932
same,normalized growth,"locus YLR330W, strain CHS5, active compounds read low",0.987
same,normalized growth,"locus YLR342W, strain FKS1 (second series), active compounds read low",0.751 (active)
same,normalized growth,"locus YLR342W, strain FKS1, active compounds read low",0.971
same,normalized growth,"locus YLR357W, strain rsc2, active compounds read low",0.922
same,normalized growth,"locus YLR370C, strain arc18, active compounds read low",0.958
same,normalized growth,"locus YLR371W, strain rom2, active compounds read low",1.03
same,normalized growth,"locus YLR384C, strain iki3, active compounds read low",0.983
same,normalized growth,"locus YLR418C, strain cdc73, active compounds read low",0.83 (active)
same,normalized growth,"locus YML016C, strain PPZ1, active compounds read low",1.01
same,normalized growth,"locus YML032C, strain rad52, active compounds read low",0.959
same,normalized growth,"locus YML120C, strain ndi1, active compounds read low",0.957
same,normalized growth,"locus YML124C, strain tub3, active compounds read low",1.02
same,normalized growth,"locus YMR058W, strain fet3, active compounds read low",0.95
same,normalized growth,"locus YMR078C, strain ctf18, active compounds read low",1.01
same,normalized growth,"locus YMR125W, strain sto1, active compounds read low",0.986
same,normalized growth,"locus YMR129W, active compounds read low",0.974
same,normalized growth,"locus YMR205C, strain PFK2, active compounds read low",0.879
same,normalized growth,"locus YMR223W, strain ubp8, active compounds read low",0.949
same,normalized growth,"locus YMR231W, strain pep5, active compounds read low",0.954
same,normalized growth,"locus YMR307W, strain GAS1, active compounds read low",0.545 (active)
same,normalized growth,"locus YNL067W, strain RPL9B, active compounds read low",0.996
same,normalized growth,"locus YNL071W, strain lat1, active compounds read low",0.932
same,normalized growth,"locus YNL183C, strain NPR1, active compounds read low",0.931
same,normalized growth,"locus YNL209W, strain ssb2, active compounds read low",0.991
same,normalized growth,"locus YNL233W, strain BNI4, active compounds read low",0.916
same,normalized growth,"locus YNL248C, strain rpa49, active compounds read low",0.954
same,normalized growth,"locus YNL250W, strain rad50, active compounds read low",1.02
same,normalized growth,"locus YNL271C, strain bni1, active compounds read low",1
same,normalized growth,"locus YNL298W, strain CLA4, active compounds read low",1.01
same,normalized growth,"locus YNL307C, strain MCK1, active compounds read low",0.978
same,normalized growth,"locus YNL322C, strain KRE1 (second series), active compounds read low",0.976
same,normalized growth,"locus YNR049C, strain mso1, active compounds read low",0.955
same,normalized growth,"locus YNR052C, strain pop2, active compounds read low",0.967
same,normalized growth,"locus YOL012C, strain htz1",1.87
same,normalized growth,"locus YOL147C, strain pex11, active compounds read low",1
same,normalized growth,"locus YOR001W, strain rrp6, active compounds read low",0.945
same,normalized growth,"locus YOR061W, strain CKA2, active compounds read low",0.99
same,normalized growth,"locus YOR069W, strain VPS5, active compounds read low",1.01
same,normalized growth,"locus YOR070C, strain gyp1, active compounds read low",0.98
same,normalized growth,"locus YOR080W, strain dia2, active compounds read low",0.965
same,normalized growth,"locus YOR083W, strain WHI5, active compounds read low",0.932
same,normalized growth,"locus YOR106W, strain vam3, active compounds read low",0.877
same,normalized growth,"locus YOR136W, strain idh2, active compounds read low",0.997
same,normalized growth,"locus YOR144C, strain elg1, active compounds read low",1.02
same,normalized growth,"locus YOR184W, strain ser1, active compounds read low",0.874
same,normalized growth,"locus YOR231W, strain MKK1, active compounds read low",0.972
same,normalized growth,"locus YOR265W, strain rbl2, active compounds read low",0.962
same,normalized growth,"locus YOR270C, strain vph1, active compounds read low",0.715 (active)
same,normalized growth,"locus YOR290C, strain snf2, active compounds read low",0.92
same,normalized growth,"locus YOR316C, strain cot1, active compounds read low",1
same,normalized growth,"locus YPL051W, strain arl3, active compounds read low",0.925
same,normalized growth,"locus YPL078C, strain atp4, active compounds read low",0.964
same,normalized growth,"locus YPL106C, strain sse1, active compounds read low",0.903
same,normalized growth,"locus YPL240C, strain hsp82, active compounds read low",0.96
same,normalized growth,"locus YPL256C, strain CLN2, active compounds read low",0.954
same,normalized growth,"locus YPR119W, strain clb2, active compounds read low",1
same,normalized growth,"locus YPR141C, strain kar3, active compounds read low",0.995
same,normalized growth,"locus YPR163C, strain tif3, active compounds read low",1.02
same,normalized growth,"locus YPR167C, strain met16, active compounds read low",0.982
same,normalized growth,"strain wtn01, active compounds read low",1

# From PubChem BioAssay AID1159580 (chemical genetic matrix, 2015)
